Shown are actives, neighbours in structure and some others; about 2.8% of the full set was active somewhere.
HIF-2a inh: HIF-2a inhibition; 360,000 compounds, 0.72% hits; inhibition, % at 18.8 µM; 786-0 RCC cells HIF-2a reporter, luciferase luminescence, overnight; AID 624352;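 active = inhibition of the luminescence signal of 40% or more relative to plate controls, in a single-dose primary screen at 18.75 µM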
Peg3 promoter: inhibitors of Peg3 promoter; inhibition, % at 20 µM; HeLa PEG-Prom luciferase reporter, luminescence, overnight; 360,000 compounds, 1.7% hits;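 active = inhibition of at least 50% at 20 µM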
Shn3 inh set2: Schnurri-3 reporter inhibition in Clone20 osteoblasts | inhibition, % at 12.5 µM | AID 588674 | 360,000 compounds, 0.52% hits | Clone20 osteoblast Shn3 3'UTR firefly luciferase, 24 h;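 active = mean inhibition of at least 75% with every replicate also reaching 75%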;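 also: 0% = median of neutral control wells and 100% = pilot-screen positive control compound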
KKLEB tox: reduces viability of KKLEB cystic fibrosis airway cells; KKLEB CF airway cells viability, ATPlite luminescence, overnight; hits give low values; cells stimulated with P. aeruginosa culture filtrate; activity change (cytotoxicity), % at 5 µM; 360,000 compounds, 0.36% hits; AID 602141;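 active = corrected activity change at or below -50% at 5 µM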
MITF TRPM1 inh: reduces MITF-dependent TRPM1 promoter luciferase signal. SK-MEL-5 TRPM1 promoter luciferase, 24 h. inhibition, % at 12.5 µM. 330,000 compounds, 0.83% hits;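 active = mean inhibition across replicates of 60% or more, whatever share of single replicates reaches that level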
CF NFkB inh: cystic fibrosis NF-kB activation inhibition | KKLEB NF-kB-GFP reporter, PAF-induced, GFP fluorescence overnight | inhibition, % at 5 µM | 360,000 compounds, 0.86% hits | AID 588850;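 active = at least 50% inhibition at 5 µM, scaled per plate between neutral and stimulator controls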;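 also: PAF is a Pseudomonas aeruginosa culture filtrate used as stimulus; plate controls were PAF-stimulated DMSO wells for no effect and unstimulated DMSO wells for full effect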
* marks the source's active call; other numbers are inactive results; x = no result given.

SMILES	HIF-2a inh	Peg3 promoter	Shn3 inh set2	KKLEB tox	MITF TRPM1 inh	CF NFkB inh
CC(C)c1ccc(/C=C2\SC(=S)N(CCC(=O)NCCCn3ccnc3)C2=O)cc1	-25	-277	-1	-16	-25	8
O=C(O)CNC(=O)c1ccc(OC(F)F)cc1	9	-1	-10	-6	9	17
COc1ccc(-c2cc(C(F)(F)F)nc(SCC(=O)Nc3sc4c(c3C#N)CCC4)n2)cc1	3	11	48	-61*	3	44
Cc1cn([C@@H](CCCCNC(=O)OC(C)(C)C)C(=O)NCCCCCCCCCCC(=O)N2CCN(C(=O)OC(C)(C)C)CC2)nn1	5	84*	90*	-4	65*	5
CN(C)S(=O)(=O)c1ccc(C(=O)NCCN2C(=O)S/C(=C\c3cccnc3)C2=O)cc1	-4	0	-8	3	-3	-13
O=C(CC[C@H]1O[C@@H](n2cnc3c(NC(=O)c4ccccc4)ncnc32)[C@H](O)[C@@H]1O)NCCCN1CCOCC1	7	4	4	-23	x	10
Cc1cc(C)cc(C(=O)NCC(=O)OCC(=O)N2CCCC2)c1	3	0	-15	14	x	-18
CC(=NNC(=S)N1CCCC1)c1ccccn1	-23	26	82	-4	x	-1
CCOC(=O)C1CCCN(C(=O)Cn2sc3nc(C)cc(C)c3c2=O)C1 (configuration not stated)	5	-22	97*	14	7	16
Cc1ccccc1NC(=O)c1nn(C)c2c1CS(=O)(=O)c1ccccc1-2	6	11	4	2	2	-1
O=C1NC2(CCCCC2)C(=O)N1c1cccc(Cl)c1	12	5	5	2	15	-1
Cc1nc2ccccc2n1Cc1ccc(Cl)cc1	-12	1	88*	-6	16	-9
CCc1noc(C)c1C(=O)NCCc1ccccc1	-150	-161	-70	-19	-45	24
CN1C(=O)c2cccc(NCCCCCCN3C(=O)c4ccccc4C3=O)c2C1=O	5	2	88*	2	15	-7
CC1=CC(=O)C=C/C1=C(/c1ccc(O)cc1C)c1ccccc1S(=O)(=O)O	9	79*	-1	6	9	28
CCN1CCN(C(=O)c2cc(COc3ccc4ncccc4c3)on2)CC1	-3	39	54	-2	7	5
N/C(Cc1cccc2ccccc12)=N\OC(=O)c1ccccc1F	-80	-40	-7	-8	-2	-12
CCOC(=O)c1c(NC(=S)NCCc2ccccc2)sc2c1CC(C(C)C)OC2 (configuration not stated)	3	28	3	-36	7	60*
CCCCc1ccc(NC(=O)N2CCN(c3cc(C)nc4ccccc34)CC2)c(C)c1	15	60*	40	-5	18	15
COc1ccc(C(C)(O)c2nc(-c3ccc4c(c3)OCO4)cs2)cc1 (configuration not stated)	-46	-12	15	11	x	1
Cc1nn2c(N3CCOCC3)cc(C(C)(C)C)nc2c1-c1ccccc1	13	5	5	8	6	0
O=C(c1ccc(Cl)cc1)c1c[nH]c(C(=O)C(Cl)(Cl)Cl)c1	-7	58*	-20	2	-9	-3
C[C@@H]1CN([C@H](C)CO)C(=O)c2c(c3ccccc3n2C)-c2ccccc2CO[C@H]1CN(C)Cc1ccc(-c2ccccc2)cc1	-15	83*	1	0	x	4
CC(C)CCNC(=O)C1CCC(CNc2c(N3CCCC3)c(=O)c2=O)CC1 (configuration not stated)	12	13	-25	-6	-17	17
Nc1ncnc(Sc2ncccn2)c1[N+](=O)[O-]	30	101*	-13	-6	79*	55*
SMILES	HIF-2a inh	Peg3 promoter	Shn3 inh set2	KKLEB tox	MITF TRPM1 inh	CF NFkB inh
CN(CC(=O)Nc1ccc2c(c1)OCO2)S(=O)(=O)c1cccs1	-165	-143	-30	6	-61	-9
CCCCNc1c(-c2cccc(-c3cc(C(C)=O)cs3)c2)nc2cc(C)ccn12	-101	60*	9	-10	-5	10
CC1=NNC(=O)/C1=C\c1cn(-c2ccccc2)nc1-c1ccc(Cl)cc1	87*	79*	24	-40	-19	6
O=C(COC(=O)c1ccco1)NC1CCCC1	5	-16	-6	15	-6	4
Cc1ccc(S(=O)(=O)N2CCC[C@H]2C(=O)OCc2nc3ccccc3s2)cc1	-8	-6	-8	-5	4	-1
CCc1ccc(/C=C2/SC(=S)N(CCCC(=O)Nc3ccccc3C(=O)O)C2=O)cc1	12	34	9	4	27	12
CCCCCN(C(=O)CCC(=O)OCC(=O)c1ccc(CCC)cc1)c1c(N)n(CCCC)c(=O)[nH]c1=O	-6	9	3	-10	9	3
CCOc1ccccc1NC(=O)C1CCN(C(=O)C2CC(=O)N(c3ccc(C)cc3)C2)CC1 (configuration not stated)	11	-3	7	0	10	-1
COc1ccc(-c2n(CC(=O)OC3CC(C)CCC3C(C)C)c3ccccc3[n+]2C)cc1 (configuration not stated)	5	77*	92*	-54*	91*	60*
C=C1CCC[C@]2(C)C[C@H]3OC(=O)C(CNC(C)CCCC(C)C)[C@H]3CC12 (some centres not stated)	-7	104*	17	-3	16	7
CCN(CC)S(=O)(=O)c1ccc(C(=O)OCn2c(SC)nnc(C)c2=O)cc1	15	7	-18	13	14	-11
NS(=O)(=O)c1ccc(Sc2ccccn2)c([N+](=O)[O-])c1	11	11	0	10	1	17
C/C(=N\NC(=O)c1ccc(CSc2nc(C)cc(C)n2)cc1)c1ccco1	11	9	8	-95*	-7	90*
COc1ccc(CNc2nc3ccccc3n2CCN2CCCCC2)cc1	19	4	38	-13	-9	4
Cc1cc2nc(-c3ccc(SCC(=O)Nc4nccs4)nc3)[nH]c2cc1C	-155	14	9	-59*	74*	58*
O=C(/C=C/c1ccc(O)c(O)c1)OCCc1ccccc1	-118	-238	95*	3	-71	20
CCN(CC)c1ccc(NC(=O)Cn2c(C(C)NC(=O)c3ccc(C)cc3)nc3ccccc32)cc1 (configuration not stated)	-46	99*	-6	-26	8	-10
CS(=O)(=O)c1ccc(Cl)c(NC(=O)CSc2nc3ccccc3c(=O)n2Cc2ccco2)c1	15	29	41	-54*	27	43

Screening data (PubChem)
